From PubChem BioAssay (NCATS) come the findings set out here.

Inconclusive results are not listed. Unmarked numbers belong to inactive results. Calls of active or inactive are those of the source. Calls come from the whole dose curve; as a rule, active = well fitted inhibition curve with a large enough effect; inconclusive = small, poorly fitted or top-dose-only effect; inactive = no such curve, though single readings can be large or run the other way.

In test [1] the test system is Zika virus NS2B-NS3 protease (unlinked complex). Briefly: Primary screen GU Rhodamine qHTS for Zika virus inhibitors: Unlinked NS2B-NS3 protease assay (AID 1347159). Note: nearly all actives have a fitted effect of over 60% in size. Put shortly: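 Noncovalent NS2B hydrophilic domain/NS3 protease complex (25 nM final) in 10 mM Tris-HCl pH 8.0, 0.01% Tween 20, preincubated 15 min with compounds (up to 114 microM), then 1.5 microM Rhodamine110 substrate. Fluorescence change over 15 min fitted to 4-parameter Hill.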
In general terms: In qHTS, concentration-response curves come from the screen itself.

The subject of test [2] is Zika virus NS2B-NS3 protease (linked construct). Briefly: Primary screen NINDS Rhodamine qHTS for Zika virus inhibitors (AID 1347160). Note: nearly all actives have a fitted effect of over 55% in size. Put shortly: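 Purified NS2B-NS3 protease with the NS2B hydrophilic domain joined by a flexible linker (25 nM) in 10 mM Tris-HCl pH 8.0, 0.01% Tween 20, preincubated 15 min at RT with compound; Rhodamine110 peptide substrate 1.5 µM; fluorescence change over 15 min; 4-parameter Hill fit.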
% is set by controls: 0 for no effect and ±100 for the full control effect.

For `C[C@H](Nc1ncnc2nc[nH]c12)c1cc2ccc(F)cc2nc1-c1ccccn1`, the Potency result in test [1] and in test [2] was “inactive” throughout.

As for `C[C@H]1CC[C@@]2(OC1)O[C@H]1CC3C4CC[C@H]5C[C@@H](O)[C@H](O)C[C@]5(C)C4=CC(=O)[C@]3(C)[C@H]1[C@@H]2C` (stereo partly specified), the Potency result in test [1] and in test [2] was “inactive” each time.

On to `C[C@@H]1O[C@@H](O[C@H]2[C@H](O)[C@@H](O[C@@H]3O[C@H](CO)[C@@H](O)[C@H](O[C@@H]4O[C@H](CO)[C@@H](O)[C@H](O)[C@H]4O)[C@H]3O)[C@H](O[C@H]3CC[C@@]4(C)C(=CC[C@@H]5C4CC[C@@]4(C)C5C[C@@H]5OC6(CC[C@@](C)(CO[C@@H]7O[C@H](CO)[C@@H](O)[C@H](O)[C@H]7O)O6)[C@@H](C)[C@@H]54)C3)O[C@@H]2CO)[C@H](O)[C@H](O)[C@H]1OC1OC(CO)C(O)C(O)C1O` (stereo partly specified), for which the activity change, negative = inhibition in test [1] is -17.5% [at 19.1 µM]; in test [2] it was -10.4% [at 10.7 µM].

For the compound `CC(=O)O[C@@H]1c2c(C)coc2C(=O)[C@@]23O[C@@H]2CC[C@H](C)[C@@]13C`, the Potency entry in test [1] and in test [2] was “inactive” throughout.

Take `CC(C)(F)C[C@@H](N[C@@H](c1ccc(-c2ccc(S(C)(=O)=O)cc2)cc1)C(F)(F)F)C(=O)NC1(C#N)CC1`: the Potency result in test [1] and in test [2] was “inactive” throughout.

For `CCOC(=O)CCN(C(=O)c1ccc2c(c1)nc(CNc1ccc(C(=N)N)cc1)n2C)c1ccccn1`, the Potency entry in test [1] and in test [2] was “inactive” in each case.

Consider `CC1=CC(=O)CC(C)(CO)C1(O)/C=C/C(C)O[C@@H]1O[C@H](CO)[C@@H](O)[C@H](O)[C@H]1O` (stereo partly specified), for which the Potency result in test [1] and in test [2] was “inactive” throughout.

Take `OCc1ccc(O[C@@H]2O[C@H](CO)[C@@H](O)[C@H](O)[C@H]2O)cc1`: the Potency entry in test [1] and in test [2] was “inactive” in each case.

Consider `CC(C)[C@H]1CC[C@@]2(O)COC(=O)[C@H]2[C@@H]1/C=C(\CO)C(=O)O`, for which the Potency entry in test [1] and in test [2] was “inactive” throughout.

With `COC(=O)C1=CO[C@@H](O[C@@H]2O[C@H](CO)[C@@H](O)[C@H](O)[C@H]2O)[C@@H]2C(CO)=CC[C@]12O`, the Potency result in test [1] and in test [2] was “inactive” throughout.

Take `CC1(C(=O)O)CCCC2(C)C3CCC4CC3(CCC12)CC4=O` (stereo unspecified): the Potency result in test [1] and in test [2] was “inactive” throughout.

For the compound `C/C1=C\CC[C@H](C)CCO[C@@H]2O[C@H](CO[C@@H]3OC[C@](O)(COC1=O)[C@H]3O)[C@@H](O)[C@H](O)[C@H]2O`, the Potency entry in test [1] and in test [2] was “inactive” in each case.

Turning to `Cc1cc(Nc2cc(N3CCN(C)CC3)nc(/C=C/c3ccccc3)n2)n[nH]1`, the Potency result in test [1] and in test [2] was “inactive” throughout.

`COc1cc2occc2c(O[C@@H]2O[C@H](CO)[C@@H](O)[C@H](O)[C@H]2O)c1CCC(=O)O`: the Potency result in test [1] and in test [2] was “inactive” in each case.

Regarding `CCc1ccc(Cc2ccc3c(c2)[C@]2(OC3)O[C@H](CO)[C@@H](O)[C@H](O)[C@H]2O)cc1`, the Potency result in test [1] and in test [2] was “inactive” in each case.

With `CC1=C(C(=O)O)/C(=C\CO[C@@H]2O[C@H](CO)[C@@H](O)[C@H](O)[C@H]2O)C(OC(=O)/C=C\c2ccc(O)cc2)C1` (stereo partly specified), the Potency entry in test [1] and in test [2] was “inactive” each time.

For the compound `C[C@@H]1CN(Cc2ncccn2)C[C@H]1c1nc2c(cnn2C2CCOCC2)c(=O)[nH]1`, the Potency result in test [1] and in test [2] was “inactive” throughout.

In the case of `CO[C@H]1C[C@@H]2CC[C@@H](C)[C@@](O)(O2)C(=O)C(=O)N2CCCC[C@H]2C(=O)O[C@H]([C@H](C)C[C@@H]2CC[C@@H](OP(C)(C)=O)[C@H](OC)C2)CC(=O)[C@H](C)/C=C(\C)[C@@H](O)[C@@H](OC)C(=O)[C@H](C)C[C@H](C)/C=C/C=C/C=C/1C`, the Potency entry in test [1] and in test [2] was “inactive” in each case.

Consider `CCOC(=O)c1sc(NC(=O)[C@H](C(C)C)n2c(=O)[nH]c3ccccc3c2=O)nc1C`, for which the Potency entry in test [1] and in test [2] was “inactive” each time.

As to `COC(=O)c1cc(OC)c(O[C@@H]2O[C@@H](C)[C@H](O)[C@@H](O)[C@H]2O)c(OC)c1`, the Potency entry in test [1] and in test [2] was “inactive” in each case.

As to `Cc1cc(Nc2ncc3cc(-c4c(Cl)cccc4Cl)c(=O)n(C)c3n2)ccc1F`, the Potency entry in test [1] and in test [2] was “inactive” each time.

As for `CO[C@H]1C[C@@H]2CC[C@@H](C)[C@@](O)(O2)C(=O)C(=O)N2CCCC[C@H]2C(=O)O[C@H]([C@H](C)C[C@@H]2CC[C@H](n3cnnn3)[C@H](OC)C2)CC(=O)[C@H](C)/C=C(\C)[C@@H](O)[C@@H](OC)C(=O)[C@H](C)C[C@H](C)/C=C/C=C/C=C/1C`, the Potency result in test [1] and in test [2] was “inactive” throughout.

For `CCCNc1ccc2ncc(-c3ccc4[nH]ncc4c3)n2n1`, the Potency entry in test [1] and in test [2] was “inactive” each time.

Consider `C=C(CO)C12OC1C1(C)C(=CC2=O)C(O)C(O)CC1C` (stereo unspecified), for which the Potency entry in test [1] and in test [2] was “inactive” each time.

For the compound `FC(F)(F)c1cc(-c2ncn(/C=C\c3nnco3)n2)cc(C(F)(F)F)c1`, the Potency entry in test [1] and in test [2] was “inactive” in each case.

`C=CC1C(OC2OC(CO)C(O)C(O)C2O)OC=C(C(=O)OC)C1CC1CC(=O)CC(CCc2ccc(O)cc2)O1` (stereo unspecified): the Potency result in test [1] and in test [2] was “inactive” throughout.

Take `O=C(Cc1ccc(-c2ccccc2)cc1)NC1CCC1`: the Potency result in test [1] and in test [2] was “inactive” in each case.

As to `COc1ccc(CN2C(=O)C(=O)c3cc(S(=O)(=O)N4CCC[C@H]4COc4cccnc4)ccc32)cc1`, the Potency result in test [1] and in test [2] was “inactive” throughout.
